# From PubChem BioAssay AID602252 (Broad Institute, 2012)
# Screen size: about 300,000 compounds; about 2,700 (0.9%) were called active.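 The calls were made as follows: active = mean inhibition of at least 30% with at least half of replicates also reaching 30%; inconclusive = no clear call, values can overlap the other calls; inactive = the rest.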 The list comes from a sample in which actives are over-represented; it also holds similar structures and randomly drawn compounds.
# Biological target: Golgi-associated PDZ and coiled-coil motif-containing protein (Homo sapiens) (UniProt Q9HD26)
# Assay: blockade of CAL PDZ-reporter peptide interaction – biochemical, fluorescence polarization, untagged CAL PDZ, HTS, primary screen (AID 602252);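 also: 0% = DMSO neutral control and 100% = excess unlabeled competitor peptide PRC23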
# Details: purified CAL PDZ, TMR-peptide fluorescence polarization, 1 h; at 24.9 µM; hits give high values
row,SMILES,inhibition
1,CCc1ccc(CN(C)C(C)C(=O)Nc2ccc(S(=O)(=O)N3CCCC3)cc2)cc1 (stereo not given),2.24% (inactive)
2,COc1ccc(CCNC(=O)COc2cc(C)cc3oc(=O)c(C)c(C)c23)cc1OC,-1.33% (inactive)
3,CN(C)S(=O)(=O)c1cccc(NC(=O)COC(=O)/C=C/c2cccs2)c1,-0.792% (inactive)
4,CC1(C)C(=O)CCC2(C)C1=CCC1C2C(=O)CC2(C)C1CCC2(O)C(=O)CO (stereo not given),-4.84% (inactive)
5,Cc1ccccc1OC/C(O)=C(\C#N)c1nc2ccccc2[nH]1,4.87% (inactive)
6,CCCCC(=O)NC(c1ccc(OC)c(OC)c1)c1ccc2cccnc2c1O (stereo not given),-1.93% (inactive)
7,CC(C)n1cnc2c(NCc3ccccc3)cc(OCC3CCN(C)CC3)cc21,3.01% (inactive)
8,O=C(O)c1cnn2c(C(F)(F)F)cc(-c3ccccc3)nc12,0.025% (inactive)
9,O=C(CNC(=O)c1ccccc1F)OCC(=O)c1c[nH]c2ccccc12,53.7% (active)
10,CSCCC(NC(=O)c1ccccc1)C(=O)N1CCCCCCC1 (stereo not given),-1.09% (inactive)
11,COc1ccccc1-c1sc2ccccc2c1C#CC1(O)CCCCC1,0.068% (inactive)
12,Cc1ccc2[nH]cc(CCNC(=O)c3ccc([N+](=O)[O-])cc3)c2c1,-3.1% (inactive)
13,O=[N+]([O-])c1ccc(N/N=C/c2ccccc2)cc1,4.6% (inactive)
14,S=C(c1ccc(-c2ccccc2)o1)N1CCCCC1,54.6% (active)
15,O=C(O)c1ccc(S(=O)(=O)N2CCOCC2)o1,32.5% (active)
16,O=C(CCc1ccccc1)Nc1nn[nH]n1,-4.68% (inactive)
17,NS(=O)(=O)c1ccc(CCNC(=O)c2ccc(Cl)c(S(=O)(=O)N3CCCCCC3)c2)cc1,-16.5% (inactive)
18,Oc1ccc(/C=N/Nc2nc(-c3ccccc3F)nc3ccccc23)c(O)c1,4.73% (inactive)
19,COC1=CC(=O)OC(c2ccc(OC)cc2)C1 (stereo not given),45% (active)
20,CSc1ccccc1NC(=O)c1ccc2c(c1)CCN2S(C)(=O)=O,-1.36% (inactive)
21,COc1ccc(-c2noc(CCC(=O)N3CCN(c4cccc(C)c4)CC3)n2)cc1,-3.56% (inactive)
22,O=[N+]([O-])c1cccc(S(=O)(=O)NCc2ccccn2)c1,-3.81% (inactive)
23,C=CC[C@@H](CC(=O)N[C@@H](CO)Cc1ccccc1)C(=O)NCCOC(=O)[C@@H](CC=C)CC(=O)OC(C)(C)C,-4.88% (inactive)

row,SMILES,inhibition
1,CC(=O)c1c(C)[nH]c(C(=O)OCC(=O)Nc2c(C)cccc2C)c1C,4.23% (inactive)
2,COc1cccc(NC(=O)c2ccccc2SC)c1,0.222% (inactive)
3,COc1cc(OC)cc(-c2nnc(N(C)C(=O)c3ccncc3)s2)c1,-5.84% (inactive)
4,CC(=O)CSc1nc(CCc2ccccc2)c(C#N)c(=O)[nH]1,-3.06% (inactive)
5,Cc1ccc(C(=O)NCC(c2cccs2)N(C)C)cc1S(=O)(=O)N1CCOCC1 (stereo not given),47.1% (active)
6,O=C(CSC(=S)N1CCCCC1)c1c(F)cccc1F,79.2% (active)
7,Cn1nc(C(C)(C)C)c([N+](=O)[O-])c1C(N)=O,-0.311% (inactive)
8,CCCCCC1CC(COc2ccccc2)OC1=O (stereo not given),8.53% (inactive)
9,COc1ccc(C)cc1NC(=O)CSc1nnc(CC(=O)Nc2ccccc2F)n1C,-5.79% (inactive)
10,COc1ccc(/C=C2\SC(=N)N(c3ccc(F)cc3)C2=O)cc1,-1.62% (inactive)
11,CCCCn1c(N)c(N(CCOC)C(=O)c2cccc(S(=O)(=O)N3CCCCC3)c2)c(=O)[nH]c1=O,-4.58% (inactive)
12,CC(=O)Nc1ccc(S(=O)(=O)NCCC(=O)N2CCN(c3ccccc3Cl)CC2)cc1,-2.76% (inactive)
13,O=C(Nc1nnc(SCc2ccccc2Cl)s1)c1cccc([N+](=O)[O-])c1,-3.54% (inactive)
14,CCOc1ccc(NC(=O)CN(C)C(=O)CSc2ccccc2)cc1OCC,-0.51% (inactive)
15,O=[N+]([O-])c1cc(S(=O)(=O)NCCc2ccccn2)ccc1Cl,40.3% (active)
16,CC(C)(C)c1nnc2sc(SCC(O)=C(C#N)c3nc4ccccc4[nH]3)nn2c1=O,43.7% (active)
17,O=C1NCC(c2ccccc2)(c2ccccc2)C(=O)N1,41.9% (active)
18,CN(c1ccccc1)S(=O)(=O)c1ccc(C(=O)N2CCN(c3ccccc3Cl)CC2)cc1,-2.37% (inactive)
19,Cc1nc2c(c(C)nn2-c2ccccc2)c(C)c1C,45.7% (active)
20,CC(NCCO)C(=O)C12CC3CC(CC(C3)C1)C2 (stereo not given),4.83% (inactive)
21,COC(=O)[C@]1(Cc2ccccc2)N[C@H](CN(C)S(=O)(=O)c2ccc(F)cc2)[C@@H]2C(=O)N(Cc3ccccc3)C(=O)[C@@H]21,-4.16% (inactive)
22,COc1ccccc1CNC(=O)C1CCN(S(=O)(=O)c2ccc3c(c2)OCCO3)CC1,80.2% (active)
23,CCCCN(C(=O)CSCc1ccc(C)cc1)c1c(N)n(Cc2ccccc2)c(=O)[nH]c1=O,-2.71% (inactive)

row,SMILES,inhibition
1,Cn1c(CCN2CCCC2)nc2cc(NS(=O)(=O)c3ccccc3)ccc21,-2.75% (inactive)
2,CCOC(=O)c1c(-c2cccc(C)c2)csc1NC(=O)c1c(-c2ccccc2)noc1C,-0.763% (inactive)
3,COc1cc(OC)c(C(=O)NNC(=O)c2ccc(NS(=O)(=O)c3cccs3)cc2)cc1OC,-2.8% (inactive)
4,O=C(Nc1nnc(COc2ccccc2)s1)Nc1ccccc1F,1.97% (inactive)
5,COC(=O)c1ccc(NCc2cc(O)ccc2O)cc1,0.712% (inactive)
6,CCO[C@H]1OC(C(=O)N2CCCCCCC2)=C[C@@H](c2ccc(C(F)(F)F)cc2)[C@@H]1CCCO,-1.81% (inactive)
7,Cc1c(NC(=O)CN(C)CC(=O)Nc2ccc(F)c(F)c2F)c(=O)n(-c2ccccc2)n1C,-3.99% (inactive)
8,Cc1ccc(S(=O)(=O)N2CCN(C(=O)Cn3c(=O)cnc4ccccc43)CC2)c(C)c1,-10.5% (inactive)
9,CC(CN1CCOCC1)OC(=O)c1ccc(C(C)(C)C)cc1 (stereo not given),-3.82% (inactive)
10,CCc1ccccc1NC(=O)c1ccc2c(c1)CCN2S(C)(=O)=O,40% (active)
11,CCOC(=O)Cc1csc(NC(=O)COc2ccc3c(C)cc(=O)oc3c2)n1,-3.4% (inactive)
12,COc1ccc(N=C2C=CC(=O)O2)cc1,-18.5% (inactive)
13,O=C(Nc1ccccc1)/C(=C\c1ccco1)NC(=O)c1ccco1,-6.57% (inactive)
14,CC(C)C[C@H]1CN([C@@H](CC(C)C)CN2CCC[C@@H]2CN2C(=O)C(=O)NC[C@@H]2Cc2ccccc2)C(=O)C(=O)N1CCc1ccccc1,-2.72% (inactive)
15,CC(C)(C)OC(=O)N(Cc1ccccc1)Cc1ccc(OCc2cccc(NC(=O)c3ccccc3)c2)cc1,-1.04% (inactive)
16,COc1ccccc1NC(=O)COC(=O)CNC(=O)C1CCCCC1,-1.86% (inactive)
17,CCCCNC(=O)C(C)N(CCN(C)C)C(=O)CCCN1C(=O)NC(c2ccc(Cl)cc2)C(C(=O)OCc2ccccc2)=C1C (stereo not given),-4.12% (inactive)
18,COc1cccc(-n2c(SCC(=O)NC3CCS(=O)(=O)C3)nc3ccccc3c2=O)c1 (stereo not given),-4.98% (inactive)
19,CC(=O)NC(=S)Nc1ccc(NC(=S)NC(=O)c2ccc([N+](=O)[O-])cc2)cc1,56.3% (active)
20,CCO[C@H]1OC(C(=O)N2CCOCC2)=C[C@@H](c2ccc3c(c2)OCO3)[C@@H]1CCCO,31.2% (active)
21,Oc1[nH]c2ccccc2c1N=Nc1c(F)c(F)c(F)c(F)c1F,-3.27% (inactive)
22,Cn1cccc1/C=C1\SC(=O)N(CC(=O)Nc2ccc(F)cc2)C1=O,-5.97% (inactive)
23,CC(C)(C)S(=O)(=O)N1Cc2cc(CO)cc(CCO)c2[C@H]1CCO,-1.94% (inactive)

row,SMILES,inhibition
1,Cn1c(SCC(=O)Nc2ccc(Br)cc2F)nnc1-c1ccco1,-0.672% (inactive)
2,CSCCC1NC(=O)N(CC(=O)Nc2cccc(S(=O)(=O)N3CCCCCC3)c2)C1=O (stereo not given),-13.3% (inactive)
3,COc1ccc(C2=Nn3c(nnc3-c3ccccc3OC)SC2)cc1OC1CCCC1,-2.41% (inactive)
4,C=CCC[C@H](Cc1ccc(F)cc1)C(=O)OC[C@@H](NC(=O)[C@@H](CC=C)CC(=O)N[C@H](CO)Cc1ccccc1)C(C)(C)C,40.2% (active)
5,O=C(N/N=C1\CCSC1)c1cc(Cl)ccc1O,39.8% (active)
6,S=C(c1ccccc1)N1CCCC1,-2.69% (inactive)
7,C=CC[C@H](CC(=O)N(CCO)Cc1ccccc1)C(=O)N[C@@H](COC(=O)[C@@H](CC=C)Cc1ccc(F)cc1)Cc1ccccc1,-5.7% (inactive)
8,Cc1ccc(S(=O)(=O)NCCC(=O)NCc2ccc(Cl)cc2)cc1C,66.1% (active)
9,CC(C)N(Cc1nnc(-c2ccccc2Br)o1)C(=O)c1cc(Cl)nc2ccccc12,2.14% (inactive)
10,CC(C)(C)OC(=O)C[C@@H]1C/C=C\C[C@@H](CC(=O)N[C@H](CO)Cc2ccccc2)C(=O)NCCOC1=O,-9.11% (inactive)
11,COc1ccc(CNC(=O)C2CCN(S(=O)(=O)N3CCOCC3)CC2)cc1,-1.68% (inactive)
12,CCC(CO)Oc1cc(NCc2ccccc2)c2ncn(C3CCCC3)c2c1 (stereo not given),2.05% (inactive)
13,CN(Cc1ccccn1)Cc1nc(-c2ccc(Cl)cc2)no1,-1.29% (inactive)
14,COc1ccc(CNC(=O)C[C@H]2C[C@H](C(=O)N3CCOCC3)[C@@]3(CCC4CCCC4)c4[nH]c5ccc(Cl)cc5c4CCN3C2=O)cc1OC,-0.587% (inactive)
15,Cc1cc(O)ccc1-c1cnc2ccccc2n1,-0.904% (inactive)
16,NC(=O)C1(Nc2ccc([N+](=O)[O-])cc2)CCCC1,-0.108% (inactive)
17,O=[N+]([O-])c1ccc(NS(=O)(=O)c2ccccc2)c(Cl)c1,-10.2% (inactive)
18,O=S(=O)(c1ccc(OCC(O)CN2CCN(c3ccccc3Cl)CC2)cc1)N1CCOCC1 (stereo not given),-2.34% (inactive)
19,Cc1ccc(NC(=O)c2cccc(S(=O)(=O)N3CCCc4ccccc43)c2)nc1,44.8% (active)
20,O=C(Nc1ccc(NC(=O)c2ccccc2F)cc1)c1ccccc1F,4.51% (inactive)
21,CC(C)[C@@H](C(=O)OCC(=O)c1ccc2c(c1)NC(=O)CO2)N1C(=O)c2ccccc2C1=O,-3.95% (inactive)
